In all, about 5,500 compounds went through this assay and about 2,000 (36%) were called active. About 18% were inconclusive and are not listed. The list shows a part of the results. Values without a mark were called inactive. No stated cut-off is given here; in the data, active means normalized growth mostly below about 0.91 (no sharp cut-off); inconclusive means no clear call, values can overlap the other calls; inactive means mostly above about 0.92.
Assay: chemical genetic growth profiling, strain panel (AID 1159580);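 further: tested at 20 µM; growth read once vehicle control cultures reached saturation at 30 °C; 1 = growth at the plate median or of vehicle wells; lower values mean less growth of the strain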
Conditions: S. cerevisiae deletion strains, growth OD

CN1CCCC1CCOC(C)(c1ccccc1)c1ccc(Cl)cc1 (configuration not stated) gave a normalized growth (locus YAL013W, strain DEP1, hits give low values) of 0.981, a normalized growth (locus YAL040C, strain CLN3, hits give low values) of 0.986 and a normalized growth (locus YCL061C, strain MRC1 (second series), hits give low values) of 0.982. For the same compound, the normalized growth (locus YDR363W, strain ESC2, hits give low values) was 0.983, the normalized growth (locus YER002W, strain NOP16, hits give low values) was 1 and the normalized growth (locus YGR229C, strain SMI1, hits give low values) was 0.714 (active). The normalized growth (locus YMR263W, strain SAP30, hits give low values) was 0.955, the normalized growth (locus YNL175C, strain NOP13, hits give low values) was 0.995 and the normalized growth (locus YNL197C, strain WHI3, hits give low values) was 1.03. The normalized growth (locus YNL224C, strain SQS1, hits give low values) was 1.01, the normalized growth (locus YOR083W, strain WHI5 (second series), hits give low values) was 0.986 and the normalized growth (locus YPL241C, strain CIN2, hits give low values) was 0.996.

Reference: PubChem BioAssay AID1159580 (chemical genetic matrix, 2015)
